Data as given in PubChem BioAssay (NCI).
About 79,000 compounds went through this panel and 15% of them were active in at least one assay; those are over-represented in the sample as a whole. Values without a mark were called inactive. Rule as the data show it: active = growth inhibition above about 70%; inactive = the rest.

Assay: NCI Yeast Anticancer Drug Screen. Data for the mlh1 rad18 strain (AID 175)
Settings: S. cerevisiae mlh1 rad18 strain growth inhibition; at 50.0 µM; active compounds read high
Procedure, shortened: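 A repair-deficient yeast strain is exposed to test compound, and growth is scored relative to vehicle-treated controls.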

In order of rising growth inhibition:
1. Cc1cc(C)c(NS(=O)c2cccc(Cl)c2)c(C)c1 (configuration not stated)  -50.2%
2. O=COCCCc1ccccc1  -23.7%
3. CC1(C)C2CC=C(CCO)C1C2 (configuration not stated)  -21.4%
4. C=C1CCCCCCCCC/C=C/1SCCCSC  -20.2%
5. O=[N+]([O-])c1ccc(OP2(Oc3ccc([N+](=O)[O-])cc3)=NP(Oc3ccc([N+](=O)[O-])cc3)(Oc3ccc([N+](=O)[O-])cc3)=NP(Oc3ccc([N+](=O)[O-])cc3)(Oc3ccc([N+](=O)[O-])cc3)=NP(Oc3ccc([N+](=O)[O-])cc3)(Oc3ccc([N+](=O)[O-])cc3)=N2)cc1  -17.2%
6. COc1cc(CCNC(=O)CC(C)C)ccc1OCc1ccccc1  -15.9%
7. CC1=CC=CC(C)(C)C(=O)C1=O  -15.4%
8. Cc1nc2ccc(Cl)c(Cl)c2s1  -10.4%
9. COc1cccc(/C(Cl)=C(\C=O)c2cccc(OC)c2)c1  -10.1%
10. FC1(F)C(F)(F)C(F)(F)C2(F)C(F)(F)C(F)(F)C(F)(F)C(F)(F)C2(F)C1(F)F (configuration not stated)  -8.5%
11. CCCCc1nc(C)oc1C(C)C  -8.2%
12. CCN(CC)CCOC(=O)c1c(C)cc(C)cc1C  -7.9%
13. c1ccc(CNCc2ccccc2)cc1  1.05%
14. CC(C)CCOC(=O)c1ccc(C(C)C)cc1  5.3%
15. CCOC(=O)C(C(=O)c1cccnc1)C(C(=O)OCC)C(=O)c1cccnc1 (configuration not stated)  5.55%
16. C=CCNC(=O)/C=C/C(=O)O  6.15%
17. CCC(C)(O)CCC(C)(O)CC (configuration not stated)  9.25%
18. O=C(Cl)CCc1ccnc2ccccc12  11.2%
19. C[N+]1(C)CCC(C(=O)c2ccccc2)CC1  16.4%
20. CC(C)[C@H]1CC[C@@](C)(C(=O)O)C1  16.4%
21. CC(=O)c1ccc(N=C2C(=O)Nc3ccccc32)cc1  25.8%
22. O=C(O)NC(c1ccccc1)C(NC(=O)c1ccccc1)c1ccccc1 (configuration not stated)  31.4%
